Shiga inhibitor = blocks Shiga toxin action in Vero cells. Vero cells, Shiga toxin protein synthesis inhibition reporter. inhibition, % at 38.7 µM. 290,000 compounds, 9.2% hits. AID 2315; in the data active means inhibition mostly above about 28%, no sharp cut-off; inactive means mostly below about 43%; further: 0% is about no effect
Pf growth 48h = inhibits P. falciparum growth in the first generation, 48 h | P. falciparum luciferase growth in erythrocytes, 48 h | Potency, µM (doses to about 28.7 µM), without a hit: at the top dose activity change, negative = inhibition, most hits filed as inhibitors | 310,000 compounds, 5.9% hits; further: potency means the concentration at half of the fitted maximal effect; on the % scale 0 is the no-effect control and ±100 the full control effect
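Firefly luciferase activity from engineered P. falciparum reports growth; inhibitors lower the luminescent signal. Cultures contained 2% hematocrit erythrocytes at 0.1% final parasitemia.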
Pf growth 96h = inhibits malaria parasite growth, 96 h. P. falciparum luciferase reporter growth, 96 h. Potency, µM (highest dose often 28.7 µM), for the others: top-dose activity change, negative = inhibition, actives largely listed as inhibitors. 320,000 compounds, 6.9% hits. AID 504834; further: potency means the concentration at half of the fitted maximal effect; on the % scale 0 is the no-effect control and ±100 the full control effect
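Readout is luminescence from an integrated firefly luciferase in P. falciparum. Red cells, 2% hematocrit and 0.05% parasitemia final, were cultured with compound through two parasite generations (96 hours) at 37 C, 5% CO2.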
HCMV antiviral = human cytomegalovirus inhibition | HFF cells, HCMV-luciferase reporter, 72 h; hits give low values | activity change, negative = inhibition, % at 57.5 µM | 410,000 compounds, 4.5% hits | AID 1259415; in the data active means activity change below about -60%; inconclusive means no clear call, values can overlap the other calls; inactive means above about -39%; further: on the % scale 0 is the no-effect control and ±100 the full control effect
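Inhibition of viral replication was scored as loss of reporter luminescence in HFFs infected with HCMV-luciferase (MOI 1 PFU/cell) for 72 h; compounds tested at 2 doses, normalized to buffer and Salinomycin controls.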
CHX counter = counter-screen for Shiga toxin inhibitors: cycloheximide protein synthesis inhibition; cell reporter, cycloheximide protein synthesis inhibition counterscreen; max response, %; 300,000 compounds, 12% hits; in the data active means max response mostly above about 13%, no sharp cut-off; inactive means mostly below about 14%; further: read at 38.3 µM for the half of the compounds with a filed dose; 0% is about no effect
Active calls of the source: *; i = inactive; ? = inconclusive; nt = no result shown; + = active, no number; ! = not confirmed by another sample; [ ] = dose if it differs, or a comment. Sampled rows, rich in hits. Any-hit rate of the full collection: about 20%. Unless noted, the call rests on the fitted dose curve; in most records, active means well fitted inhibition curve with a large enough effect; inconclusive means small, poorly fitted or top-dose-only effect, or another doubt; inactive means no such curve, though single readings can be large or run the other way.

SMILES | Shiga inhibitor | Pf growth 48h | Pf growth 96h | HCMV antiviral | CHX counter
Cc1cccc(C(=O)N2CCC(=O)N([C@H](COCc3cccc(C(F)(F)F)c3)Cc3ccccc3)CC2)c1 | -5 | nt | nt | 9 | -5
O=c1c(Cc2ccc(Cl)cc2)c(O)ccn1Cc1ccccc1 | 3 | ? | -14% | -20 | -4
Cc1sc2nc(CN3CCCC3)nc(Cl)c2c1C | -4 | ? | ? | -1 | -2
COc1ccc(C)cc1NC(=O)Nc1ccc2c(c1)CCC2 | 29 | -20% | -17% | 19 | 24*
Cc1ccc(C(O)(c2ccc(C)c(C)c2)C2CN3CCC2CC3)cc1C (stereo unspecified) | -13 | 4%[0.00184 µM] | ? | -97* | -7
COc1cccc(/C=N/Nc2ccc(S(=O)(=O)O)cc2)c1O | 7 | 31% | 68% | 35 | 1
CC(C)c1ccc(CCNC(=O)CCNC(=O)c2ccc(Br)cc2)cc1 | -3 | 14% | 9% | -34 | -1
OCCNC1=NCCN1 | -12 | 1% | 21% | 30 | -8
COC(=O)c1c(C)[nH]c(C(=O)/C=C/c2cccc(Cl)c2)c1C | 62* | 114% | i | -30 | 39*
Cn1c(=O)cc(OCC(=O)N2CCN(c3ccc(F)cc3)CC2)c2ccccc21 | nt | nt | nt | 9 | nt
Cc1ccc(S(=O)(=O)NNC(=O)c2ccc(NC(=O)C3CC3)cc2)cc1 | -3 | 17% | ? | 1 | -2
COc1ccccc1OCCNC(=O)C1CC(=O)N(c2cccc(SC)c2)C1 (stereo unspecified) | nt | -9% | 18% | -20 | nt
COc1ccccc1N1CC(O)=C(c2nc3ccccc3c(=O)[nH]2)C1=N | -3 | 9.3µM* | 6% | -9 | 16
O=c1[nH]c2ccccc2cc1CN(Cc1cccnc1)S(=O)(=O)c1ccc([N+](=O)[O-])cc1 | -8 | ? | 4.7µM* | ? | -7
CC(C)c1ccc(NC(=O)CSc2n[nH]c(=O)n2Cc2ccco2)cc1 | 3 | ? | 13µM* | -17 | 8
CC1CC=CC2C1C(=O)N(Cc1ccccc1)C2c1ccoc1 (stereo unspecified) | -1 | nt | nt | nt | 13
O=C(NCC1CCCO1)c1cccc(C(=O)NCC2CCCO2)c1 (stereo unspecified) | -8 | 20% | 6% | -5 | -2
CC(C)CC(=O)NC(=S)Nc1ccccn1 | 44 | 26% | nt | -10 | 26*
COc1ccc(NC2CC(=O)N(C(C)C)C2=O)cc1 (stereo unspecified) | 23 | 16% | 24% | 83 | 8
O=C(NC1CC1)c1sccc1-n1cccc1 | -14 | 17% | nt | 20 | -2
CC(O)(CS(=O)(=O)Cc1ccc(Cl)cc1)C(=O)Nc1cccc(C(F)(F)F)c1 (stereo unspecified) | 3 | -10% | 7% | -103* | 0
CCCCNC(=O)CSc1nc2cc3c(cc2c(=O)n1CCCC(=O)NCc1ccc2c(c1)OCO2)OCO3 | nt | nt | nt | -13 | nt
CN(CCCNC(=O)c1cc2c(Cl)nc3ccccc3c2s1)Cc1ccccc1 | -8 | 3.3µM* | ? | ? | -1
COc1ccccc1CCNC(=O)CN1C(=O)c2ccccc2S1(=O)=O | nt | -9% | 28% | 5 | nt
Fc1cc(F)c2nc(N3CCCCC3)sc2c1 | 115* | 45% | 8.3µM* | -4 | 78*
SMILES | Shiga inhibitor | Pf growth 48h | Pf growth 96h | HCMV antiviral | CHX counter
COc1ccc(CN(C)C(=O)CCc2ccc(S(=O)(=O)N3CCCCCC3)cc2)c(OC)c1 | nt | 13µM* | ? | -13 | nt
CC(Cc1cccs1)NC(=S)Nc1ccc(Cl)c(Cl)c1 (stereo unspecified) | + | -3% | ? | ? | 11
Cc1ccc(C(=O)Nc2ccc(Br)c(C(F)(F)F)c2)cc1 | 108* | ? | 12µM* | 25 | 82*
O=C(/C=C/c1ccccc1Cl)NCc1cccs1 | 89* | 42% | -39% | 37 | 48*
CC(C)C(=O)Nc1ccc(-c2nnc(-c3ccccc3)o2)cc1 | 119* | 181% | 224% | -1 | 72*
CC1CCCN(S(=O)(=O)c2ccc(NC(=O)Cc3ccc(S(=O)(=O)N4CCOCC4)s3)cc2)C1 (stereo unspecified) | nt | ? | 7.4µM* | ? | nt
Cc1nc(SCc2nc3c(F)cccc3[nH]2)c2oc3ccccc3c2n1 | nt | nt | nt | 6 | nt
O=C(NN1CCCCC1)c1ccccc1 | -3 | -1% | 32% | -7 | 8
O=C(NCC1CCCO1)c1sc2cc(Cl)ccc2c1Cl (stereo unspecified) | 76* | 128% | ? | 13 | 54*
C=CCNC1=C2C[C@@H](C)C[C@H](OC)[C@H](O)[C@@H](C)/C=C(\C)[C@H](OC(N)=O)[C@@H](OC)/C=C\C=C(/C)C(=O)NC(=CC1=O)C2=O | nt | 0.6µM* | 11µM* | nt | nt
CCCCCNC1=CC(=O)CC(c2ccccc2)C1 (stereo unspecified) | -2 | ? | 0% | 20 | -3
Cc1ccc(CNC(=O)c2ccc(N3CCCC3)c(NC(=O)Nc3ccc(C)cc3)c2)cc1 | nt | nt | nt | -74* | nt
COc1ccc(CCNCC(=O)Nc2ccc(OC(F)(F)F)cc2)cc1OC | 5 | 2% | 0% | 21 | 2
Cc1ccc(N2CCN(C(=O)c3ccc4c(Cl)c5c(nc4c3)CCCC5)CC2)c(C)c1 | nt | nt | nt | 0 | nt
CCOc1cccc(=O)c2c(C)n(CC(=O)c3ccccc3)c(C)c12 | -7 | 8.3µM* | 44% | -18 | 2
CCN1CCN(C2CC(=O)NC2=O)CC1 (stereo unspecified) | -10 | 6% | 8.3µM* | nt | 6
CCOc1ccc(-c2cc(N)n(S(=O)(=O)c3ccc(OC)c(OC)c3)n2)cc1 | -10 | nt | ? | -60* | -5
CN(C)S(=O)(=O)c1cccc(C(=O)Nc2ccc3c(c2)CCC3)c1 | 106* | 273% | 395% | 177 | 43*
COc1cc(/C=N/NC(=O)c2sc(N)c(C#N)c2C)cc(Br)c1O | -1 | ? | ? | -67* | -3
COc1ccc(CC(=O)O/N=C(\N)c2ccncc2)cc1 | 82* | 4% | 3% | 23 | 15*
CCc1nnc(NC(=O)[C@@H](NS(=O)(=O)c2ccc3c(c2)OCCO3)C(C)C)s1 | nt | nt | nt | 22 | nt
O=C(O)C(NC(=O)c1ccccc1)=C(Cl)Cl | nt | nt | nt | 22 | nt
COc1cc2c(C(=O)N3CCN(c4ccc(C)cc4)C(C)C3)cn(CC(C)C)c(=O)c2cc1OC (stereo unspecified) | nt | nt | nt | -18 | nt
O=C(N/N=C/c1ccc(Sc2ccccn2)o1)c1cc2ccccc2cc1O | 24 | ? | ? | 87 | 22*
C[n+]1ccc(C(=O)Nc2ccccc2Cl)cc1 | -11 | 20% | 13µM* | 61 | -2
Cc1cc(N2CCN(c3ccc([N+](=O)[O-])c4cccnc34)CC2)c2ccccc2n1 | -5 | -18% | 7.4µM* | nt | -3
O=C(N/N=C/c1ccco1)c1cc2ccccc2o1 | 59* | 22% | 12% | -11 | 42*
CCCCC(=O)Nc1ncc(Br)s1 | 32 | 24% | 17% | -16 | 11*
